In the supplement of paper PMC8773631:
Structures can show the parent of a compound that is named as a salt. ± gives the uncertainty stated by the source.

tested on: NCC-MFS5-C1; assay: cell viability relative to DMSO control; higher = less growth inhibition; conditions: 10 µM; treatment time: 3 days
Description: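 NCC-MFS5-C1 myxofibrosarcoma cells (1x10^4 per well, 384-well) were treated on day 2 with 10 µM of each drug. On day 5, viability was read by CCK-8 absorbance at 450 nm and normalised to the DMSO control (%), n = 2.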

| Compound | cell viability |
| --- | --- |
| COC(=O)N[C@H](C(=O)N[C@@H](Cc1ccccc1)[C@@H](O)CN(Cc1ccc(-c2ccccn2)cc1)NC(=O)[C@@H](NC(=O)OC)C(C)(C)C)C(C)(C)C [Atazanavir Sulfate] | 67.8 ± 13% |
| CNC(=O)c1ccc(-c2cnc3ncc(Cc4ccc5ncccc5c4)n3n2)cc1F | 80.9 ± 7.9% |
| CC[C@H]1OC(=O)[C@H](C)[C@@H](O[C@H]2C[C@@](C)(OC)[C@@H](O)[C@H](C)O2)[C@H](C)[C@@H](O[C@@H]2O[C@H](C)C[C@H](N(C)C)[C@H]2O)[C@](C)(O)C[C@@H](C)CN(C)[C@H](C)[C@@H](O)[C@]1(C)O [Azithromycin] | 69.4 ± 0.75% |
| COc1cc2c(Oc3ccc(NC(=O)C4(C(=O)Nc5ccc(F)cc5)CC4)cc3F)ccnc2cc1OCCCN1CCOCC1 | 7.35 ± 2% |
| O=C(/C=C/c1cccc(S(=O)(=O)Nc2ccccc2)c1)NO [Belinostat (PXD101)] | 26.9 ± 0.53% |
| COc1cc([C@@H]2c3cc4c(cc3[C@@H](O[C@@H]3O[C@@H]5CO[C@@H](C)O[C@H]5[C@H](O)[C@H]3O)[C@H]3COC(=O)[C@H]23)OCO4)cc(OC)c1O [Etoposide] | 74.3 ± 9% |
| Cc1cccc(N(C)C(=S)Oc2ccc3ccccc3c2)c1 [Tolnaftate] | 103 ± 6.7% |
| CNC(=O)c1cc(Oc2ccc(NC(=O)Nc3ccc(Cl)c(C(F)(F)F)c3)cc2)ccn1 [Sorafenib Tosylate] | 45.3 ± 1.9% |
| CC(=O)OCC(CCn1cnc2cnc(N)nc21)COC(C)=O [Famciclovir] | 80.4 ± 5.5% |
| COc1cc2ncnc(Nc3ccc(F)c(Cl)c3)c2cc1OCCCN1CCOCC1 [Gefitinib(ZD1839)] | 95.1 ± 3.7% |
| Cc1ccc(C(=O)Nc2ccc(CN3CCN(C)CC3)c(C(F)(F)F)c2)cc1C#Cc1cnc2cccnn12 | -2.74 ± 0.27% |
| CC(C)(OCc1nn(Cc2ccccc2)c2ccccc12)C(=O)O [Bindarit] | 85.93 ± 0.83% |
| O=C(Nc1nc2cccc(-c3ccc(CN4CCS(=O)(=O)CC4)cc3)n2n1)C1CC1 [Filgotinib (GLPG0634)] | 93.1 ± 4.5% |
| CC[C@H](Nc1ncnc2[nH]cnc12)c1nc2cccc(F)c2c(=O)n1-c1ccccc1 [CAL-101 (Idelalisib, GS-1101)] | 72.3 ± 6.2% |
| C=CC(=O)Nc1cc(Nc2nccc(-c3cn(C)c4ccccc34)n2)c(OC)cc1N(C)CCN(C)C [Osimertinib (AZD9291)] | 2.66 ± 0.22% |
| C=CC[C@@H]1/C=C(\C)C[C@H](C)C[C@H](OC)[C@H]2O[C@@](O)(C(=O)C(=O)N3CCCC[C@H]3C(=O)O[C@H](/C(C)=C/[C@@H]3CC[C@@H](O)[C@H](OC)C3)[C@H](C)[C@@H](O)CC1=O)[C@H](C)C[C@@H]2OC [Tacrolimus (FK506)] | 93.7 ± 7.5% |
| CC(C)(C#N)c1cc(Cn2cncn2)cc(C(C)(C)C#N)c1 [Anastrozole] | 83.5 ± 5.1% |
| Nc1nc2n[nH]nc2c(=O)[nH]1 [Azaguanine-8] | 85.2 ± 7% |
| N#CC[C@H](C1CCCC1)n1cc(-c2ncnc3[nH]ccc23)cn1 | 66.2 ± 4.7% |
| O=c1[nH]c(=O)n(C2CCCO2)cc1F (stereo not given) | 88.2 ± 5.4% |

| Compound | cell viability |
| --- | --- |
| CNC[C@H](O)c1ccc(O)c(O)c1 [Epinephrine Bitartrate] | 106 ± 5.9% |
| Nc1nc(F)nc2c1ncn2[C@@H]1O[C@H](CO)[C@@H](O)[C@@H]1O [Fludarabine] | 96.3 ± 7.3% |
| O=C(c1cc(Cc2n[nH]c(=O)c3ccccc23)ccc1F)N1CCN(C(=O)C2CC2)CC1 | 78 ± 9.1% |
| CNC(=O)c1cc(Oc2ccc(NC(=O)Nc3ccc(Cl)c(C(F)(F)F)c3)cc2)ccn1 [Sorafenib] | 64.2 ± 1.6% |
| COc1ccc2[nH]c([S@@+]([O-])Cc3ncc(C)c(OC)c3C)nc2c1 [Esomeprazole Sodium] | 74.6 ± 1.4% |
| COc1nc(N)nc2c1ncn2[C@@H]1O[C@H](CO)[C@@H](O)[C@@H]1O [Nelarabine] | 102 ± 3.3% |
| COc1cccc2c1C(=O)c1c(O)c3c(c(O)c1C2=O)C[C@@](O)(C(=O)CO)C[C@@H]3O[C@H]1C[C@H](N)[C@@H](O)[C@H](C)O1 [Epirubicin HCl] | 45.5 ± 1% |
| C[C@H](NC(=O)Cc1cc(F)cc(F)c1)C(=O)N[C@H](C(=O)OC(C)(C)C)c1ccccc1 | 108 ± 11% |
| Oc1ncnc2[nH]ncc12 [Allopurinol] | 86.2 ± 18% |
| Cc1ccc(F)c(NC(=O)Nc2ccc(-c3cccc4[nH]nc(N)c34)cc2)c1 [Linifanib (ABT-869)] | 46.3 ± 12% |
| Nc1nnc(-c2cccc(Cl)c2Cl)c(N)n1 [Lamotrigine] | 90 ± 4.7% |
| CS(=O)(=O)CCNCc1ccc(-c2ccc3ncnc(Nc4ccc(OCc5cccc(F)c5)c(Cl)c4)c3c2)o1 [Lapatinib] | 58.6 ± 2.2% |
| CC[C@@H]1/C=C(\C)C[C@H](C)C[C@H](OC)[C@H]2O[C@@](O)(C(=O)C(=O)N3CCCC[C@H]3C(=O)O[C@H](/C(C)=C/[C@@H]3CC[C@H](Cl)[C@H](OC)C3)[C@H](C)[C@@H](O)CC1=O)[C@H](C)C[C@@H]2OC [Pimecrolimus] | 41.3 ± 5.4% |
| COC(=O)c1ccc2c(C(=Nc3ccc(N(C)C(=O)CN4CCN(C)CC4)cc3)c3ccccc3)c(O)[nH]c2c1 [Nintedanib (BIBF 1120)] | 39.1 ± 0.64% |
| COc1cc2nccc(Oc3ccc(NC(=O)Nc4cc(C)on4)c(Cl)c3)c2cc1OC [Tivozanib (AV-951)] | 59.7 ± 2.6% |
| O=c1[nH]cc(F)c(=O)[nH]1 [Fluorouracil (5-Fluoracil, 5-FU)] | 78.9 ± 19% |
| Nc1ncn([C@H]2C[C@H](O)[C@@H](CO)O2)c(=O)n1 [Decitabine] | 134 ± 7.4% |
| CC(=O)[C@]1(O)Cc2c(O)c3c(c(O)c2[C@@H](O[C@H]2C[C@H](N)[C@H](O)[C@H](C)O2)C1)C(=O)c1ccccc1C3=O [Idarubicin HCl] | 0.409 ± 0.53% |
| CN(C)C/C=C/C(=O)Nc1cc2c(Nc3ccc(F)c(Cl)c3)ncnc2cc1O[C@H]1CCOC1 [Afatinib (BIBW2992)] | 9.65 ± 4.3% |
| CN1CCN(CCOc2cc(OC3CCOCC3)c3c(Nc4c(Cl)ccc5c4OCO5)ncnc3c2)CC1 [Saracatinib (AZD0530)] | 62.8 ± 3.8% |
